Records with an inconclusive call do not appear. Active and inactive are the calls of the source. Calls come from the whole dose curve; as a rule, active = well fitted cell-killing curve with a large enough effect; inconclusive = small, poorly fitted or top-dose-only effect; inactive = no such curve, though single readings can be large or run the other way.
Test: qHTS of pediatric cancer cell lines to identify multiple opportunities for drug repurposing: Confirmatory screen for BT-37 cells (AID 1347117); note: nearly all actives have a fitted effect of over 55% in size
Conditions: BT-37 pediatric cancer cells, viability; series mostly up to 45.9 µM
Source text: Drug repurposing or repositioning has been offered as a strategy for drug development in oncology programs. This approach has special potential for childhood cancers and other rare or orphan diseases, where the expected return on new drug development has been a disincentive to pharmaceuticals.
In this project we exploit the poly-pharmacology of drugs to discover new indications via phenotypic screening of a panel of 19 well-characterized cell lines derived from solid tumors seen in children and adolescents. The goal is to identify approved drugs with previously unrecognized anticancer properties that has the potential to reveal new mechanisms and biological processes involved in carcinogenesis or drug resistance. We employed a titration-based paradigm (quantitative high-throughput screening or qHTS), where all compounds were tested at multiple concentrations for their effect on cell viability. Concentration-response curves (CRCs) were derived directly from the primary screen, and both potency and efficacy values were used to identify compounds with robust bioactivity profiles. We screened the NIH Chemical Genomics Center (NCGC) Pharmaceutical Collection (NPC) and Mechanism Interrogation Plate (MIPE) small molecule collections of approved and investigational compounds against these cell lines; and measured metabolically active cells after 48 hours of compound treatment as a proxy for cell viability.
Assay Submitter: Nathalia J. Martinez, National Center for Advancing Translational Sciences, National Institutes of Health, Rockville, MD, USA; email: natalia.martinez@nih.gov
[1] Shen, M et al. Quantitative high-throughput phenotypic screening of pediatric cancer cell lines identifies multiple opportunities for drug repurposing. Oncotarget 2017 Dec 19;9(4):4758-4772. PMID 29435139.
The cells were obtained from University of North Carolina (UNC), Pediatric Preclinical Testing Program (PPT), and Coriell Institute (CI).
qHTS cell viability assay:
Cells were assayed in growth media at a density of 500-1,000 cells/well. Five microliters of cells were dispensed into 1,536-well, white, solid-bottom, TC-treated plates (Greiner Bio One) using a multidrop dispenser and incubated at 37 degrees C, 5% CO2, under a humidified atmosphere for 5 hours. Twenty-three nanoliters of compounds and controls (neutral control DMSO or positive control bortezomib at final concentration of 2.3 µM) were subsequently transferred by Kalypsys pintool. For primary screens, the MIPE collection was tested at 11-point dilutions (final concentrations range from 0.78 nM to 46 µM) and the NPC collection at 8-point dilutions (final concentrations range from 0.59 nM to 46 µM). Compounds tested in follow-up screens were assayed at 11-point dilutions. Cells were incubated for 48 hours, followed by addition of 3 µL of CellTiter-Glo (Promega). After a 15 min incubation at room temperature, samples were analyzed for luminescence intensity using a ViewLux High-throughput CCD imager equipped with clear filters.
Potency is the fitted concentration of half-maximal effect.

Compound | Potency | activity change, negative = cytotoxic
COc1ccc(C(=O)c2ccccc2)c(O)c1 | inactive | –
O=[N+]([O-])c1ccc(/C=N\O)o1 | inactive | –
O=C(Oc1cccc2cccnc12)c1ccccc1 | 20800 nM (active) | –
O=C(CCCN1CC=C(n2c(=O)[nH]c3ccccc32)CC1)c1ccc(F)cc1 | inactive | –
CCN(CC)CCOc1ccc2c(c1)C(=O)c1cc(OCCN(CC)CC)ccc1-2 | 20800 nM (active) | –
NC(N)=NN=C(/C=C/c1ccc([N+](=O)[O-])o1)/C=C/c1ccc([N+](=O)[O-])o1 | 1470 nM (active) | –
CCN[C@@H]1C[C@H](N)[C@@H](OC2OC(CN)=CCC2N)[C@H](O)[C@H]1O[C@H]1OC[C@](C)(O)[C@H](NC)[C@H]1O (stereo partly drawn) | – | 4.53% [at 0.556 µM] (inactive)
CCN1/C(=C/C=C/c2sc3ccccc3[n+]2CC)Sc2ccccc21 | 827 nM (active) | –
C[C@H]1O[C@@H](O[C@H]2CC[C@@]3(C)[C@H](CC[C@@H]4[C@@H]3C[C@@H](O)[C@]3(C)[C@@H](C5=CC(=O)OC5)CC[C@]43O)C2)C[C@H](O)[C@@H]1O[C@H]1C[C@H](O)[C@H](O[C@H]2C[C@H](O)[C@H](O[C@@H]3O[C@H](CO)[C@@H](O)[C@H](O)[C@H]3O)[C@@H](C)O2)[C@@H](C)O1 | 185 nM (active) | –
CCCCCCCCCCC[C@@H](C[C@@H]1OC(=O)[C@H]1CCCCCC)OC(=O)[C@H](CC(C)C)NC=O | inactive | –
CCCCCCCCCCCCOCCOCCOCCOCCOCCOCCOCCOCCOCCO | inactive | –
Nc1nc(Cl)nc2c1ncn2[C@@H]1O[C@H](CO)[C@@H](O)[C@@H]1F | 329 nM (active) | –
C[C@@]12C(=O)OC(=O)[C@]1(C)C1CCC2O1 | 2080 nM (active) | –

Source: PubChem BioAssay (NCATS)
